# In PubChem BioAssay (NCATS):
# Activity calls are given as the source filed them. How the calls were made is not given here.
# Test system: HIV-1 nucleocapsid protein NCp7 (binding to TG oligonucleotide)
# Test: HIV Nucleocapsid (AID 346);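 further: potency is for inhibitors that block NC binding and lower polarization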
# Conditions: HIV-1 NC / fluorescein-TGTGTGTG probe, fluorescence polarization
# Procedure, shortened: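 Fluorescence polarization readout: labelled TG4xF oligo (10 nM) with 100 nM nucleocapsid protein, high-salt (250mM NaCl) Hepes pH 7.5 buffer containing zinc and fresh reducing agents. Compounds added by pin tool; incubation 1 hr, room temperature.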
# Potency means the concentration at half of the fitted maximal effect.
row,SMILES,Potency
1,O=C(c1ccncc1)N1CCC[C@@]2(CCN(c3ccccc3)C2)C1,> 20 µM (inactive)
2,COc1ccc(-n2c(=O)c(CCc3ccccc3)nc3cnc(N4CCN(C)CC4)nc32)cc1,> 20 µM (inactive)
3,CN(C)c1ncc2nc(CCc3ccccc3)c(=O)n(C[C@H]3CCCO3)c2n1,> 20 µM (inactive)
4,COc1ccc(NC(=O)N2CCC3(CC2)CCN(S(C)(=O)=O)CC3)cc1,> 20 µM (inactive)
5,c1ccc(-c2ccc(N3CC[C@@]4(CCCNC4)C3)cc2)cc1,> 20 µM (inactive)
6,COc1ccc(CNc2ncncc2-c2ccccc2C)c(OC)c1,> 20 µM (inactive)
7,O=S(=O)(c1ccccc1)N1CCC2(CCCN(c3cccc(-c4ccccc4)c3)C2)CC1,> 20 µM (inactive)
8,COc1ccccc1CN1CCCC2(CCN(C(=O)c3cc(C(F)(F)F)cc(C(F)(F)F)c3)CC2)C1,> 20 µM (inactive)
9,COc1ccc(-c2nc3cnc(N(C)C)nc3n(C3CC3)c2=O)cc1,> 20 µM (inactive)
10,Cc1cccc(CNc2nc(-c3ccc4c(c3)OCO4)nc3ccccc23)c1,> 20 µM (inactive)
11,Cc1ccccc1-c1ccc2ncnc(N3CCNCC3)c2c1,> 20 µM (inactive)
12,COc1ncc2ncc(=O)n(C)c2n1,> 20 µM (inactive)
13,CN(C)Cc1ccccc1-c1ccc2ncnc(NCc3ccccc3)c2c1,> 20 µM (inactive)
14,COCCNc1ncnc2ccc(-c3ccc(N(C)C)cc3)cc12,> 20 µM (inactive)
15,Cc1noc(C)c1C(=O)N1CCC2(CCCN(Cc3ccc(C#N)cc3)C2)CC1,> 20 µM (inactive)
16,O=C(c1csnn1)N1CCC[C@@]2(CCN(c3ccncc3)C2)C1,> 20 µM (inactive)
17,COc1ccc(-n2c(=O)c(-c3cccs3)nc3cnc(OC)nc32)cc1,> 20 µM (inactive)
18,Cc1ccccc1-c1cncnc1NCc1ccccc1,> 20 µM (inactive)
19,O=c1c(-c2cccs2)nc2cnc(Oc3ccccc3)nc2n1Cc1cccs1,> 20 µM (inactive)
20,CN(C)c1ccc(-c2cc(-n3ccnc3)ncn2)cc1,> 20 µM (inactive)

row,SMILES,Potency
1,COc1ccccc1CN1CC[C@@]2(CCCN(C(=O)c3c(C)noc3C)C2)C1,> 20 µM (inactive)
2,O=c1c(-c2ccc(F)cc2)nc2cnc(Nc3ccccc3)nc2n1Cc1cccs1,> 4 µM (inactive)
3,Clc1ccccc1-c1nccc(NCCN2CCOCC2)n1,> 20 µM (inactive)
4,Cn1cccc1C(=O)N1CCC2(CCCN(c3ccccc3)C2)CC1,> 20 µM (inactive)
5,c1nc(NCCN2CCOCC2)c2cc(-c3ccoc3)ccc2n1,> 20 µM (inactive)
6,O=C(c1cccc(F)c1)N1CCC2(CCCN(c3ccc(-c4ccccc4)cc3)C2)CC1,> 20 µM (inactive)
7,Cc1cnc(CNc2ncnc3ccc(-c4ccccc4C)cc23)cn1,> 20 µM (inactive)
8,O=C(c1cc(C(F)(F)F)cc(C(F)(F)F)c1)N1CCC[C@@]2(CCN(Cc3nccs3)C2)C1,> 20 µM (inactive)
9,CCNc1ncc2nc(-c3cn(C)c4ccccc34)c(=O)n(Cc3ccc(F)cc3)c2n1,> 20 µM (inactive)
10,c1cn(-c2ncnc3ccc(-c4ccoc4)cc23)cn1,> 20 µM (inactive)
11,O=c1cnc2cncnc2n1Cc1ccccc1Cl,> 20 µM (inactive)
12,Cn1cccc1C(=O)N1CCC2(CC1)CN(C(=O)Nc1cccc(F)c1)C2,> 20 µM (inactive)
13,N#CCCn1c(=O)c(-c2cccs2)nc2cnc(Oc3ccccc3)nc21,> 20 µM (inactive)
14,Cc1cccc(CNc2ncnc3ccc(-c4ccccc4C#N)cc23)c1,> 20 µM (inactive)
15,COc1ccc(-c2nc3cnc(N(C)C)nc3n(CCc3ccccc3)c2=O)cc1,> 4 µM (inactive)
16,COc1ccc(NC(=O)N2CCCC3(CCN(S(=O)(=O)c4ccccc4)CC3)C2)cc1,> 20 µM (inactive)
17,O=C(c1cccc(F)c1)N1CCC2(CCCN(c3ncccn3)C2)CC1,> 20 µM (inactive)
18,CC(=O)N1CCC2(CC1)CN(C(=O)Nc1cccc(C#N)c1)C2,> 20 µM (inactive)
19,O=c1c(-c2ccc(F)cc2)nc2cnc(Nc3ccccc3)nc2n1C1CC1,> 20 µM (inactive)
20,COCC(=O)N1CCC2(CC1)CCN(C(=O)Nc1cccc(F)c1)CC2,> 20 µM (inactive)
